In PubChem BioAssay AID687014 (The Scripps Research Institute Molecular Screening Center, 2013):
Hit rate of the full screen: of about 370,000 compounds, about 6,800 (1.8%) were called active. The list comes from a sample in which actives are over-represented; it also holds similar structures and randomly drawn compounds. Unmarked numbers belong to inactive results.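 Rule for the calls: active = activation above a cutoff set at the mean of all screened compounds plus 3 SD (cut at about 10% in these data); inactive = the rest.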

The compounds below were run on Nuclear hormone receptor DAF-12 (Heterodera glycines), GAL4 fusion (assay: hgDAF-12 GAL4 fusion reporter activation – cell-based, luminescence, HEK293, UAS-luciferase, primary screen (AID 687014;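 note: 0% = DMSO wells and 100% = sodium butyrate wells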)). Conditions: HEK293 GAL4-hgDAF12 UAS-luciferase reporter, agonist luminescence; at 6.8 µM; stronger effect = higher value; normalized to butyrate control.
In the case of `CN(C)[C@H]1CCN(c2cccc3c2S(=O)(=O)N2CC[C@H](C2)O3)C1`, the activation is reported as -1.45%. Work on `Cc1[nH]c2ccccc2c1CC(=O)Nc1ccc(Nc2cccnc2)c(-c2cccc(Cl)c2)c1` yielded an activation of -1.25%. `CC(=O)Nc1ccc(S(=O)(=O)NCC(=O)OCC(=O)c2ccc[nH]2)cc1` was tested, and the activation was -0.16%. In the case of `CCc1nonc1NC(=O)c1oc2ccc(Cl)cc2c1C`, the activation is reported as 3.2%. `O=S1(=O)c2c(cccc2N2CC[C@H](O)C2)O[C@@H]2CCN1C2` showed an activation of -2.37%. `CC(C)(C)C(=O)Nc1ccc(-c2cn3cccnc3n2)cc1` showed an activation of 8.9%. `COC(=O)C1CN(Cc2ccc(F)cc2)CCS(=O)(=O)N1Cc1ccc(Cl)cc1` (stereo not given) showed an activation of -1.05%. For `N#Cc1c(NCCO)ccc([N+](=O)[O-])c1NCCO`, the activation was -1.17%. For `COc1ccccc1C(=O)N1O[C@]23C=C[C@]14C[C@@H](O)CC[C@]4(C)C2CC[C@]1(C)[C@@H]([C@H](C)/C=C/[C@H](C)C(C)C)CC[C@H]13` (stereo not given in full), the activation was -1.48%. `Cc1ccc(C(=O)Nc2ccc(C)c(S(=O)(=O)N(C)C)c2)s1` was tested, and the activation was 17.3% (active). Compound `O=C(Nc1ccc(F)cc1)C(CCc1ccccc1)N1CCN(CC(=O)N2CCCC2)CC1` (stereo not given) has an activation of -2.94%. For `C=CCN1C(=O)[C@@H](CC(=O)NCC2CCCCC2)[C@]2(C(=O)OC)CCCCC=C12`, the activation was 2.02%. Work on `O=S1(=O)c2c(cccc2N2CCSCC2)Oc2ccccc2CN1Cc1cn(Cc2ccc(F)cc2)nn1` yielded an activation of -4.41%. For `Nc1ccc2nn(-c3ccc(Cl)cc3)nc2c1`, the activation was 18.1% (active). For `CN(c1ccc(O)cc1)c1nc(-c2cccnc2)cs1`, the activation was 11% (active). For `O=C(NC(=S)Nc1cccc2c(O)cccc12)c1cccc(Br)c1`, the activation was 0.96%. `COc1ccc(SSc2ccc(OC)cc2C(=O)O)c(C(=O)O)c1` showed an activation of -1.26%. Work on `Cc1csc(NC(=O)CSc2nc(=O)n(CCCN(C)C)c3c2CCC3)n1` yielded an activation of -0.31%. `C=CCn1cc(C(=O)NCc2ccc(Cl)cc2)c(=O)c2cc(S(=O)(=O)N(CC)CC)ccc21` showed an activation of 0.3%. In the case of `Cc1ccc(C(=O)O/N=C(\N)c2ccccn2)cc1Cl`, the activation is reported as 4.09%. For `CC(NC(=O)C(=O)N/N=C/c1ccc(Cl)cc1)c1ccccc1` (stereo not given), the activation was -4.35%. `Cc1cc(NC(=O)c2ccco2)c(=O)n(Cc2c(F)cccc2Cl)c1` gave an activation of -0.15%. Work on `CC(C)[C@@H](C)/C=C/[C@@H](C)[C@H]1CC[C@@H]2[C@]1(C)CCC1[C@]23C=C[C@]2(C[C@@H](O)CC[C@]12C)N(c1ccc([N+](=O)[O-])cn1)O3` (stereo not given in full) yielded an activation of 0.26%. For `CCS(=O)(=O)N1Cc2ccccc2CC1C(=O)Nc1nc2ccc(F)cc2s1` (stereo not given), the activation was 10.2%. For `COCCNC(=S)N(C)[C@H]1C[C@H]2c3[nH]c4ccccc4c3CCN2C[C@H]1[C@H](C)O`, the activation was 0.91%.
